In PubChem BioAssay (NCATS):
Values without a mark were called inactive. Records with an inconclusive call do not appear. Where a call stands in place of a potency, no number is given. Active and inactive are the calls of the source. Unless noted, calls come from the whole dose curve; as a rule, active = well fitted inhibition curve with a large enough effect; inconclusive = small, poorly fitted or top-dose-only effect; inactive = no such curve, though single readings can be large or run the other way.

Experiments:
[1] = biological target: Cytochrome P450 1A2 (Homo sapiens) (UniProt P05177); assay: p450-cyp1a2 (AID 410; calls by dose curve; note: potency is the fitted concentration of half-maximal effect)
Sequence of Cytochrome P450 1A2 (Homo sapiens) (P05177 whole entry, looked up): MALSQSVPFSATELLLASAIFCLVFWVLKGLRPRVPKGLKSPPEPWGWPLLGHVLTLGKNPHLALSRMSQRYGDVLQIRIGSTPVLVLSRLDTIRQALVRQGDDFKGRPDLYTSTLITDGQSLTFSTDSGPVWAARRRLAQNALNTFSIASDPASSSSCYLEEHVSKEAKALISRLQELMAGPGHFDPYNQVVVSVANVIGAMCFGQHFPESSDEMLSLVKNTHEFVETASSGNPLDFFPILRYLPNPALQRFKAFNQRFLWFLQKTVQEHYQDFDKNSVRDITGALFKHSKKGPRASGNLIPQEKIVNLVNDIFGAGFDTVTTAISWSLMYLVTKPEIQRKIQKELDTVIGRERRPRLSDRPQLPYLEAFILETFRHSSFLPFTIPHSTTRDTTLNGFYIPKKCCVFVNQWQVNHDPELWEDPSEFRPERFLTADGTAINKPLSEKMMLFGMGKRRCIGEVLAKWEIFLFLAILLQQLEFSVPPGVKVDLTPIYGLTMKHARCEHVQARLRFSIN
Summary of the method: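 Luminescent readout of luciferin formed from Luciferin-ME by human CYP1A2; data normalized against complete inhibition by 57 uM furafylline. Enzyme 20nM, substrate 100uM at Km, 100mM KPO4 buffer, 60 min reaction at room temperature.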

[2] = biological target: Glucocorticoid receptor (Homo sapiens) (UniProt P04150); assay: GR-EFC Redistribution (AID 451; calls by dose curve; note: potency is the fitted concentration of half-maximal effect); settings: CHO-K1 GR-EFC translocation, beta-gal luminescence, 2 h
Sequence of Glucocorticoid receptor (Homo sapiens) (P04150 whole entry, looked up, the tested form may be a part): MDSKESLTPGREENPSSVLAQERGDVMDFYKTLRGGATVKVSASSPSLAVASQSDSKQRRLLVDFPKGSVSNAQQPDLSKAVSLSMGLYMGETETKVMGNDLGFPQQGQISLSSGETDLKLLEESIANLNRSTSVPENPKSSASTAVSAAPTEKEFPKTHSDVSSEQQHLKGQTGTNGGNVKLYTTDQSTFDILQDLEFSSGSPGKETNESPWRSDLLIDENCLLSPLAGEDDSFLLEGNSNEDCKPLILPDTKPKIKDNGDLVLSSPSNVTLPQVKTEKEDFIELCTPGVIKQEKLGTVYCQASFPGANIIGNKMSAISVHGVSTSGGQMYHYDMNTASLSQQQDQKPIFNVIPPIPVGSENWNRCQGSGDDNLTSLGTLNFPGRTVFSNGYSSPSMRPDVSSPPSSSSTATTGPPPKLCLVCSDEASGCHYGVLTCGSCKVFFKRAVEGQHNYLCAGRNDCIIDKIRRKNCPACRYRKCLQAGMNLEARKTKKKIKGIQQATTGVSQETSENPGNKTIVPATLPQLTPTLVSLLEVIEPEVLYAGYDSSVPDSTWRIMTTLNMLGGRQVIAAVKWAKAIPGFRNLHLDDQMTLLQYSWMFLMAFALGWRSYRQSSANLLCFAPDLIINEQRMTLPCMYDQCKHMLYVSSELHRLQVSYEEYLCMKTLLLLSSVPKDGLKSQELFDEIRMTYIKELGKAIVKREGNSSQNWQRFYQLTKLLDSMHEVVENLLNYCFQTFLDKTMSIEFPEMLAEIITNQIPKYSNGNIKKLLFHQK
Summary of the method: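 CHO-K1 cells stably expressing nuclear-localized β-gal enzyme acceptor and GR fused C-terminally to the enzyme donor fragment; ligand-driven nuclear translocation restores β-gal by complementation. Compounds titrated up to 46 uM final, 2 h at 37 °C; luminescence read.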

[3] = biological target: Mitogen-activated protein kinase 10 (Mus musculus) (UniProt Q61831); assay: JNK3 AlphaScreen Assay (AID 530; active = well fitted curve in either direction with a large enough effect, not every such curve was filed as active;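 note: kinase came from lysate of stimulated human HepG2 cells; signal reports phosphorylation of biotinylated GST-cJun 1-79 at Ser73 with 10 µM ATP; series mostly up to about 57 µM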)
Summary of the method: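 Inhibitors reduce antibody binding to phosphorylated biotin-cJun, lowering AlphaScreen luminescence. Lysates from HepG2 cells pre-activated by IL-1beta plus TNF-alpha supplied JNK3; compounds were titrated.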

[4] = biological target: 3',5'-cyclic-AMP phosphodiesterase 4B (Homo sapiens) (UniProt Q07343); assay: qHTS Assay for Inhibitors of PDE-IV (AID 607; active = well fitted activation curve with a large enough effect in the main read-out, with a control signal flat, not every such curve was filed as active)
Sequence of 3',5'-cyclic-AMP phosphodiesterase 4B (Homo sapiens) (Q07343 whole entry, looked up): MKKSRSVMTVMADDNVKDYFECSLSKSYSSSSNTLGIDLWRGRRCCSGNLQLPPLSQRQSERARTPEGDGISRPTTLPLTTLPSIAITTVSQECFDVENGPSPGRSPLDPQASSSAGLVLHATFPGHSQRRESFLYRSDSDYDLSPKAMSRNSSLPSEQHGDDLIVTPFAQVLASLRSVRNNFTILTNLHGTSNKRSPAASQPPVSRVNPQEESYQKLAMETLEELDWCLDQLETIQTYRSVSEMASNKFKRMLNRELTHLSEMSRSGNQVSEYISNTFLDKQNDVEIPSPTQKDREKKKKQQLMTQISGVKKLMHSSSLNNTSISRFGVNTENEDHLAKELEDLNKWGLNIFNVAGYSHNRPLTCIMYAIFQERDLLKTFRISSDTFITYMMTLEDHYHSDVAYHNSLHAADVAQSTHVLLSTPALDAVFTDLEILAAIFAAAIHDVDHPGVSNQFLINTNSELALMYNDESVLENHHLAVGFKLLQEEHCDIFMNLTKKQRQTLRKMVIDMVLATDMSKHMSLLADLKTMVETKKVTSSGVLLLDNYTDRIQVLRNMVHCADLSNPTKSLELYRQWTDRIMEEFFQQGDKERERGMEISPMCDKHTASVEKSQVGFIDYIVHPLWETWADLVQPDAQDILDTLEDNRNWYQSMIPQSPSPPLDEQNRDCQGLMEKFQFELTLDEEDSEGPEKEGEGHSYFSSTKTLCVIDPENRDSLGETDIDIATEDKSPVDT
Summary of the method: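 ACTOne HEK293 cells carry a modified cAMP-gated CNG channel and express endogenous PDE4; plated 1000 cells/well, compounds up to 22.9 uM final. Membrane-potential dye fluorescence (ex 535/em 590) was read; parental cells received 10 uM forskolin + 100 uM RO 20-1724.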

[5] = biological target: Cytochrome P450 2C9 (Homo sapiens) (UniProt P11712); assay: qHTS Assay for Inhibitors and Substrates of Cytochrome P450 2C9 (AID 883); note: nearly all actives have a fitted effect of over 60% in size
Sequence of Cytochrome P450 2C9 (Homo sapiens) (P11712 whole entry, looked up): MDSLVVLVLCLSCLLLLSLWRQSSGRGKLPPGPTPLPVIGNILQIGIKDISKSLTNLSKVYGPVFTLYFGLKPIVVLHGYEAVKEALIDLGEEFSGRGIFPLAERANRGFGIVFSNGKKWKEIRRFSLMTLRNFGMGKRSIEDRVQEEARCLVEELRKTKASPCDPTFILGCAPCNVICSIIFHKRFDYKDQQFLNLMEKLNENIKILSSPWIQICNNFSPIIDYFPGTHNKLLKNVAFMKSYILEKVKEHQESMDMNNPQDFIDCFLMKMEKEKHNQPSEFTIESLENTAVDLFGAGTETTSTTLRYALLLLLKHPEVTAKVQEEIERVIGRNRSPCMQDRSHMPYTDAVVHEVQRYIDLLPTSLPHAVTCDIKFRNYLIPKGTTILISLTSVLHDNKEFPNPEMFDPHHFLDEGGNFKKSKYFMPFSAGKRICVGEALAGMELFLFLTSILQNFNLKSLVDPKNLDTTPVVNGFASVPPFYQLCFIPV
Summary of the method: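 Human CYP2C9 (10nM) hydroxylated Luciferin-H (100uM, at its KM) to luciferin in 25mM KPO4. Compound was preincubated 10 min at 37C, then NADPH regeneration started a 60 min reaction at 37C. Luminescence was read after detection reagent, normalized to 57uM sulphaphenazole.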

[6] = biological target: Cytochrome P450 2C19 (Homo sapiens) (UniProt P33261); assay: qHTS Assay for Inhibitors and Substrates of Cytochrome P450 2C19 (AID 899); note: nearly all actives have a fitted effect of over 60% in size
Sequence of Cytochrome P450 2C19 (Homo sapiens) (P33261 whole entry, looked up): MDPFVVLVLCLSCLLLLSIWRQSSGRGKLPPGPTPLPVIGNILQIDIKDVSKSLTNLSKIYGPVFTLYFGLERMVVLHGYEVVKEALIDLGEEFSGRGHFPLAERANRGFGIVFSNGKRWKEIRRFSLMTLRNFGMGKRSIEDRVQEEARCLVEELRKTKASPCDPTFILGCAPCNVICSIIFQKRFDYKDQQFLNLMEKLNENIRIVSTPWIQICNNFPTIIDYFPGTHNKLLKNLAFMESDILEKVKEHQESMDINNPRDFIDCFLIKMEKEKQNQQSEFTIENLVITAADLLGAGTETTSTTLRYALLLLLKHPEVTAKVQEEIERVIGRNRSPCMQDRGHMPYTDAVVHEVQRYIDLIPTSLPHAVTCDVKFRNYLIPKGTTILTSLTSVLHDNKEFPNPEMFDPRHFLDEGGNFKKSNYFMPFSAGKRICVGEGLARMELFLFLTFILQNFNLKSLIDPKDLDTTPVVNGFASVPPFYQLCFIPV
Summary of the method: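 Human CYP2C19 (5nM) with Luciferin-H EGE at 10uM (its KM) in 50mM KPO4 was preincubated with compound for 10 min at 37C. NADPH regeneration started a 60 min 37C reaction. Luciferin was read by luminescence, normalized to 57uM ketoconazole.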

[7] = biological target: Cytochrome P450 2D6 (Homo sapiens) (UniProt P10635); assay: qHTS Assay for Inhibitors and Substrates of Cytochrome P450 2D6 (AID 891);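 note: luciferin methyl ether substrate demethylated by CYP2D6 with NADPH regeneration; nearly all actives have a fitted effect of over 60% in size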
Sequence of Cytochrome P450 2D6 (Homo sapiens) (P10635 whole entry, looked up): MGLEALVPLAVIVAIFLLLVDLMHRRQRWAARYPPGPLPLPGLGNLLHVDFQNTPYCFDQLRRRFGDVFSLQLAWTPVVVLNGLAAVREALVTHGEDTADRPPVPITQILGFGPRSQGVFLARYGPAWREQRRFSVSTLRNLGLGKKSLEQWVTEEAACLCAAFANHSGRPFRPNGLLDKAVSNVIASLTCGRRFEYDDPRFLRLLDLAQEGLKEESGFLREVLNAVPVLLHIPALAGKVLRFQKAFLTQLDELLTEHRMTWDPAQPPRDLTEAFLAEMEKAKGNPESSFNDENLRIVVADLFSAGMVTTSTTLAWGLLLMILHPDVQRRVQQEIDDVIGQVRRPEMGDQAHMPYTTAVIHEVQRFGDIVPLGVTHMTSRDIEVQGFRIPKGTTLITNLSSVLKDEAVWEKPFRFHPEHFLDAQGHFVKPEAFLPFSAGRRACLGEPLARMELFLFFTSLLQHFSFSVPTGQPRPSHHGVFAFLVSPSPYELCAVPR
Summary of the method: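 Human CYP2D6 (5 nM) with 30 uM Luciferin-ME EGE (at Km) in 100 mM KPO4, compound preincubated 10 min, then NADPH regeneration system for 60 min at room temperature. Luciferin read by luminescence; normalized to 1.43 uM quinidine.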

NCCC[C@@H](CC(=O)N[C@@H]1CCNC[C@H]1C(=O)N[C@H](CC(=O)N[C@@H](CCC(=O)O)CC(=O)O)Cc1ccccc1)NC(=O)C[C@H](Cc1c[nH]c2ccccc12)NC(=O)[C@@H]1CNCC[C@H]1N
Potency [1]: inactive
Potency [2]: > 46 µM
Potency [3]: inactive
Potency [4]: inactive
Potency [5]: inactive
Potency [6]: inactive

CC(C)C[C@@H](CC(=O)N[C@@H](CCC(=O)O)CC(=O)O)NC(=O)[C@@H]1CNCC[C@H]1NC(=O)C[C@@H](NC(=O)C[C@H](Cc1ccccc1)NC(=O)[C@@H]1CNCC[C@H]1N)C(C)C
Potency [1]: 31.6 µM (active)
Potency [2]: > 46 µM
Potency [3]: inactive
Potency [5]: inactive
Potency [6]: inactive

CC(C)[C@@H](CC(=O)N[C@@H]1CCCC[C@H]1C(=O)N[C@H](CC(=O)N[C@@H](CCC(=O)O)CC(=O)O)Cc1c[nH]c2ccccc12)NC(=O)C[C@H](Cc1ccccc1)NC(=O)[C@@H]1CCCC[C@H]1N
Potency [1]: inactive
Potency [2]: > 46 µM
Potency [4]: inactive
Potency [5]: inactive
Potency [7]: inactive
Potency [6]: inactive

CC(C)C[C@@H](CC(=O)N[C@@H](CCC(=O)O)CC(=O)O)NC(=O)[C@@H]1CCCC[C@H]1NC(=O)C[C@@H](NC(=O)C[C@H](Cc1c[nH]c2ccccc12)NC(=O)[C@@H]1CCCC[C@H]1N)C(C)C
Potency [1]: inactive
Potency [2]: > 46 µM
Potency [4]: inactive
Potency [5]: inactive
Potency [7]: inactive
Potency [6]: inactive

CC(C)C[C@@H](CC(=O)N[C@@H](CCC(=O)O)CC(=O)O)NC(=O)[C@@H]1CNCC[C@H]1NC(=O)C[C@@H](NC(=O)C[C@H](Cc1ccccc1)NC(=O)[C@@H]1CCCC[C@H]1N)C(C)C
Potency [1]: 31.6 µM (active)
Potency [2]: > 46 µM
Potency [4]: inactive
Potency [5]: inactive
Potency [6]: inactive

CC(C)C[C@@H](CC(=O)N[C@@H](CCC(=O)O)CC(=O)O)NC(=O)[C@@H]1CCCC[C@H]1NC(=O)C[C@H](CCCN)NC(=O)C[C@H](CO)NC(=O)[C@@H]1CCCC[C@H]1N
Potency [1]: inactive
Potency [2]: > 46 µM
Potency [4]: inactive
Potency [5]: inactive
Potency [7]: inactive
Potency [6]: inactive

CC(C)C[C@@H](CC(=O)N[C@H](CC(=O)N[C@@H]1CCCC[C@H]1C(=O)N[C@H](CC(=O)N[C@@H](CCC(=O)O)CC(=O)O)Cc1c[nH]c2ccccc12)C(C)C)NC(=O)[C@@H]1CNCC[C@H]1N
Potency [1]: inactive
Potency [2]: > 46 µM
Potency [4]: inactive
Potency [5]: inactive
Potency [7]: inactive
Potency [6]: inactive

CC(C)C[C@@H](CC(=O)N[C@@H](CCC(=O)O)CC(=O)O)NC(=O)[C@@H]1CNCC[C@H]1NC(=O)C[C@H](CCCN)NC(=O)C[C@H](CO)NC(=O)[C@@H]1CNCC[C@H]1N
Potency [1]: inactive
Potency [2]: > 46 µM
Potency [3]: inactive
Potency [4]: inactive
Potency [7]: inactive

CC(C)C[C@@H](CC(=O)N[C@@H](CCCN)CC(=O)N[C@@H]1CCCC[C@H]1C(=O)N[C@H](CC(=O)N[C@@H](CCC(=O)O)CC(=O)O)Cc1ccccc1)NC(=O)[C@@H]1CCCC[C@H]1N
Potency [1]: inactive
Potency [2]: > 46 µM
Potency [3]: inactive
Potency [4]: inactive
Potency [7]: inactive

CC(C)[C@@H](CC(=O)N[C@@H]1CCNC[C@H]1C(=O)N[C@H](CC(=O)N[C@@H](CCC(=O)O)CC(=O)O)Cc1ccccc1)NC(=O)C[C@H](CO)NC(=O)[C@@H]1CNCC[C@H]1N
Potency [1]: inactive
Potency [2]: > 46 µM
Potency [4]: inactive
Potency [7]: inactive

CC(C)C[C@@H](CC(=O)N[C@@H](CCCN)CC(=O)N[C@@H]1CCCC[C@H]1C(=O)N[C@H](CC(=O)N[C@@H](CCC(=O)O)CC(=O)O)Cc1c[nH]c2ccccc12)NC(=O)[C@@H]1CCCC[C@H]1N
Potency [1]: inactive
Potency [2]: > 46 µM
Potency [4]: inactive
Potency [7]: inactive
Potency [6]: inactive

NCCC[C@@H](CC(=O)N[C@@H]1CCCC[C@H]1C(=O)N[C@H](CC(=O)N[C@@H](CCC(=O)O)CC(=O)O)Cc1c[nH]c2ccccc12)NC(=O)C[C@H](CO)NC(=O)[C@@H]1CCCC[C@H]1N
Potency [1]: inactive
Potency [2]: > 46 µM
Potency [3]: inactive
Potency [4]: inactive
Potency [7]: inactive
Potency [6]: inactive

CC(C)C[C@@H](CC(=O)N[C@@H](CCC(=O)O)CC(=O)O)NC(=O)[C@@H]1CNCC[C@H]1NC(=O)C[C@@H](NC(=O)C[C@H](CO)NC(=O)[C@@H]1CNCC[C@H]1N)C(C)C
Potency [1]: inactive
Potency [2]: > 46 µM
Potency [4]: inactive
Potency [7]: inactive
Potency [6]: inactive

CC(C)C[C@@H](CC(=O)N[C@H](CC(=O)N[C@@H]1CCNC[C@H]1C(=O)N[C@H](CC(=O)N[C@@H](CCC(=O)O)CC(=O)O)Cc1ccccc1)C(C)C)NC(=O)[C@@H]1CCCC[C@H]1N
Potency [1]: inactive
Potency [2]: > 46 µM
Potency [3]: inactive
Potency [4]: inactive
Potency [7]: inactive

CC(C)C[C@@H](CC(=O)N[C@@H](CCCN)CC(=O)N[C@@H]1CCNC[C@H]1C(=O)N[C@H](CC(=O)N[C@@H](CCC(=O)O)CC(=O)O)Cc1c[nH]c2ccccc12)NC(=O)[C@@H]1CNCC[C@H]1N
Potency [1]: inactive
Potency [2]: > 46 µM
Potency [4]: inactive
Potency [5]: inactive
Potency [7]: inactive
Potency [6]: inactive

CC(C)C[C@@H](CC(=O)N[C@H](CC(=O)N[C@@H]1CCCC[C@H]1C(=O)N[C@H](CC(=O)N[C@@H](CCC(=O)O)CC(=O)O)CC(C)C)C(C)C)NC(=O)[C@@H]1CNCC[C@H]1N
Potency [1]: inactive
Potency [2]: > 46 µM
Potency [4]: inactive
Potency [5]: inactive
Potency [7]: inactive
